Activity calls are given as the source filed them. The calls were made as follows: active = hit-call score of the fitted dose curve at least 0.9, where 1 is the maximum; inactive = score below 0.9.
target: Heat shock factor protein 1 (Homo sapiens) (UniProt Q00613); test: ATG_HSE_CIS: Attagene CIS-FACTORIAL HepG2 Assay for human Heat Shock Transcription Factor 1 (HSE) (AID 2282953); conditions: HepG2 HSE cis-reporter, Attagene RNA transcription; actives raise or lower the signal
Summary of the method: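 Reporter mRNA induction in HepG2 is measured 24 h after dosing, using transiently transfected multiplexed cis-regulated reporter units. Signal comes from capillary electrophoresis of labelled RT-PCR products, with DMSO as negative control.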

Heat shock factor protein 1 (Homo sapiens), sequence (Q00613 whole entry, looked up): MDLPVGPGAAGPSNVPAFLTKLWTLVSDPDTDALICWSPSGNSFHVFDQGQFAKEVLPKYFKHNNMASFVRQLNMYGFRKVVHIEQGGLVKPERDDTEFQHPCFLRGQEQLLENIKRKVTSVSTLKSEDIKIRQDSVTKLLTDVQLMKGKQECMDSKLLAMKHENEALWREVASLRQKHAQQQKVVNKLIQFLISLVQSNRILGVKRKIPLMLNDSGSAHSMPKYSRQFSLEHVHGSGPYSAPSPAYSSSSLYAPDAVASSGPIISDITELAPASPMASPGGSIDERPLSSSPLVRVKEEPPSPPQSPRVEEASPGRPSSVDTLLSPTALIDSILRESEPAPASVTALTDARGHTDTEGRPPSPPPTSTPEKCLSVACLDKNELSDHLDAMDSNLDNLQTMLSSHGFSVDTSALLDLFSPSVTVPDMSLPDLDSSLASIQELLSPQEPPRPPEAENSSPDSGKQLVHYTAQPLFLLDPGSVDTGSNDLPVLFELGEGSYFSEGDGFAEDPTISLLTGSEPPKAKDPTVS

Row | SMILES | outcome | AC50
1 | Nc1ccc(N=Nc2ccccc2)cc1 | inactive | –
2 | N#CC(Br)(Br)C(N)=O | inactive | –
3 | CC(C)(OOC(C)(C)c1ccccc1)c1ccccc1 | inactive | –
4 | CCC(C)c1ccc(O)cc1 (configuration not stated) | inactive | –
5 | Cc1cc(N=Nc2ccccc2C)ccc1N | – | 53.8 µM (active)
6 | CCC12COCN1COC2 | inactive | –
7 | CCCCCCCCn1sccc1=O | – | 16.7 µM (active)
8 | CCCCOC(=O)c1ccccc1C(=O)OCc1ccccc1 | inactive | –
9 | COC(=O)Nc1nc2ccccc2[nH]1 | inactive | –
10 | CC(C)(C)OOC(C)(C)CCC(C)(C)OOC(C)(C)C | inactive | –
11 | O=C1CCCO1 | inactive | –
12 | CCC[CH2][Sn]([Cl])([CH2]CCC)[CH2]CCC | – | 0.667 µM (active)
13 | [O-][Cl+]O | inactive | –
14 | ClCCOCCCl | inactive | –
15 | CC(C)(C)OOC(=O)c1ccccc1 | inactive | –
16 | c1ccc(NNc2ccccc2)cc1 | inactive | –
17 | c1ccc2c(c1)-c1cccc3cccc-2c13 | inactive | –
18 | Cc1cccc(N)c1N | inactive | –
19 | Clc1ccc(C(c2ccc(Cl)cc2)C(Cl)(Cl)Cl)cc1 | inactive | –
20 | CN(C)c1ccc(C(=O)c2ccc(N(C)C)cc2)cc1 | inactive | –
21 | COC(=O)c1ccccc1N | inactive | –
22 | O=C(N[C@H](c1ccccc1)[C@@H]1CN2CCC1CC2)c1c(Cl)ccc(C(F)(F)F)c1Cl | inactive | –
23 | CN(C)c1ccccc1 | inactive | –
24 | O=[N+]([O-])c1ccc(Oc2ccc(Cl)cc2Cl)cc1 | inactive | –
25 | CCCCCCCCOC(=O)c1ccc(C(=O)OCCCCCCCC)c(C(=O)OCCCCCCCC)c1 | inactive | –
26 | COP(=S)(OC)SCN1C(=O)c2ccccc2C1=O | inactive | –

test system: not listed separately; test: ATG_MRE_CIS: Attagene CIS-FACTORIAL HepG2 Assay for human Metal Responsive Element (MRE) (AID 2282954); conditions: HepG2 MRE cis-reporter transcription, Attagene multiplex; actives raise or lower the signal
Summary of the method: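 Fluorescent reporter fragments separated by capillary electrophoresis give mRNA induction for the MRE unit after 24 h treatment of transfected HepG2 cells. Endogenous transcription-factor activity is read; DMSO serves as negative control and baseline.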

Row | SMILES | AC50 | outcome
27 | Nc1ccc(N=Nc2ccccc2)cc1 | 67 µM (active) | –
28 | N#CC(Br)(Br)C(N)=O | – | inactive
29 | OCCOCCO | – | inactive
30 | CC(C)(OOC(C)(C)c1ccccc1)c1ccccc1 | 64 µM (active) | –
31 | CCC(C)c1ccc(O)cc1 (configuration not stated) | 82.1 µM (active) | –
32 | Cc1cc(N=Nc2ccccc2C)ccc1N | 27.9 µM (active) | –
33 | CCC12COCN1COC2 | – | inactive
34 | CCCCCCCCn1sccc1=O | 16.7 µM (active) | –
35 | CCCCOC(=O)c1ccccc1C(=O)OCc1ccccc1 | – | inactive
36 | COC(=O)Nc1nc2ccccc2[nH]1 | – | inactive
37 | CC(C)(C)OOC(C)(C)CCC(C)(C)OOC(C)(C)C | – | inactive
38 | O=C1CCCO1 | – | inactive
39 | CCC[CH2][Sn]([Cl])([CH2]CCC)[CH2]CCC | 0.778 µM (active) | –
40 | [O-][Cl+]O | – | inactive
41 | ClCCOCCCl | – | inactive
42 | CC(C)(C)OOC(=O)c1ccccc1 | 147 µM (active) | –
43 | c1ccc(NNc2ccccc2)cc1 | – | inactive
44 | Cc1ccc(N=C=O)cc1N=C=O | – | inactive
45 | c1ccc2c(c1)-c1cccc3cccc-2c13 | – | inactive
46 | Cc1cccc(N)c1N | 106 µM (active) | –
47 | Clc1ccc(C(c2ccc(Cl)cc2)C(Cl)(Cl)Cl)cc1 | 100 µM (active) | –
48 | CN(C)c1ccc(C(=O)c2ccc(N(C)C)cc2)cc1 | – | inactive
49 | COC(=O)c1ccccc1N | – | inactive
50 | O=C(N[C@H](c1ccccc1)[C@@H]1CN2CCC1CC2)c1c(Cl)ccc(C(F)(F)F)c1Cl | – | inactive
51 | CN(C)c1ccccc1 | – | inactive
52 | O=[N+]([O-])c1ccc(Oc2ccc(Cl)cc2Cl)cc1 | 50.1 µM (active) | –
53 | CCCCCCCCOC(=O)c1ccc(C(=O)OCCCCCCCC)c(C(=O)OCCCCCCCC)c1 | – | inactive
54 | COP(=S)(OC)SCN1C(=O)c2ccccc2C1=O | – | inactive

test system: not listed separately; test: ATG_PBREM_CIS: Attagene CIS-FACTORIAL HepG2 Assay for human Phenobarbital-responsive Enhancer Module (PBREM) (AID 2282955); conditions: HepG2 PBREM cis-reporter, Attagene multiplexed transcription; actives raise or lower the signal
Summary of the method: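 Multiplexed cis-reporter readout in human hepatoma HepG2 cells; PBREM-regulated transcript quantified after 24 h exposure by fluorescent RT-PCR fragment analysis. Signal changes up or down fitted relative to DMSO.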

Row | SMILES | AC50 | outcome
55 | Nc1ccc(N=Nc2ccccc2)cc1 | 67.3 µM (active) | –
56 | OCCOCCO | – | inactive
57 | CC(C)(OOC(C)(C)c1ccccc1)c1ccccc1 | 25.3 µM (active) | –
58 | CCC(C)c1ccc(O)cc1 (configuration not stated) | – | inactive
59 | Cc1cc(N=Nc2ccccc2C)ccc1N | 33.4 µM (active) | –
60 | CCC12COCN1COC2 | – | inactive
61 | CCCCOC(=O)c1ccccc1C(=O)OCc1ccccc1 | – | inactive
62 | COC(=O)Nc1nc2ccccc2[nH]1 | – | inactive
63 | CC(C)(C)OOC(C)(C)CCC(C)(C)OOC(C)(C)C | – | inactive
64 | O=C1CCCO1 | – | inactive
65 | CCC[CH2][Sn]([Cl])([CH2]CCC)[CH2]CCC | – | inactive
66 | CC(C)(C)OOC(=O)c1ccccc1 | – | inactive
67 | Cc1ccc(N=C=O)cc1N=C=O | – | inactive
68 | c1ccc2c(c1)-c1cccc3cccc-2c13 | – | inactive
69 | Cc1cccc(N)c1N | – | inactive
70 | CN(C)c1ccc(C(=O)c2ccc(N(C)C)cc2)cc1 | – | inactive
71 | COC(=O)c1ccccc1N | – | inactive
72 | O=C(N[C@H](c1ccccc1)[C@@H]1CN2CCC1CC2)c1c(Cl)ccc(C(F)(F)F)c1Cl | – | inactive
73 | O=[N+]([O-])c1ccc(Oc2ccc(Cl)cc2Cl)cc1 | 22.5 µM (active) | –
74 | CCCCCCCCOC(=O)c1ccc(C(=O)OCCCCCCCC)c(C(=O)OCCCCCCCC)c1 | – | inactive

target: Paired box protein Pax-6 (Homo sapiens) (UniProt P26367); test: ATG_Pax6_CIS: Attagene CIS-FACTORIAL HepG2 Assay for human Paired Box 6 (PAX6) (AID 2282956); conditions: HepG2 CIS-FACTORIAL PAX6 reporter transcription, RNA readout; actives raise or lower the signal
Sequence (P26367 whole entry, looked up): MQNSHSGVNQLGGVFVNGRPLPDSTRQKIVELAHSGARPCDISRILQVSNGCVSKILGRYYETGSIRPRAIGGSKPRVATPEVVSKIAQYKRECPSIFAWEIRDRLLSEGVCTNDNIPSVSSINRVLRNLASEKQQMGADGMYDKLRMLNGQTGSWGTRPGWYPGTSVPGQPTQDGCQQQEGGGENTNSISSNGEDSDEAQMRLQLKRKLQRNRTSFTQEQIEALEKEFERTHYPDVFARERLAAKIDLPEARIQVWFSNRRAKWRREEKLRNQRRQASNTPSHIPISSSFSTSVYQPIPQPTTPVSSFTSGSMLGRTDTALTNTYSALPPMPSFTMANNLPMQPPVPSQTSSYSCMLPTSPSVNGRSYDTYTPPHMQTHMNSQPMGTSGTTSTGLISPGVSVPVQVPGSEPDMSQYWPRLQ
Summary of the method: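 Multiplexed cis-reporter HepG2 system; 24 h treatment; reporter mRNA read by RT-PCR/CE fluorescence; bidirectional fit vs DMSO.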

Row | SMILES | AC50 | outcome
75 | Nc1ccc(N=Nc2ccccc2)cc1 | 47.4 µM (active) | –
76 | N#CC(Br)(Br)C(N)=O | – | inactive
77 | OCCOCCO | – | inactive
78 | CC(C)(OOC(C)(C)c1ccccc1)c1ccccc1 | – | inactive
79 | CCC(C)c1ccc(O)cc1 (configuration not stated) | – | inactive
80 | Cc1cc(N=Nc2ccccc2C)ccc1N | 22.4 µM (active) | –
81 | CCC12COCN1COC2 | – | inactive
82 | CCCCCCCCn1sccc1=O | 19.1 µM (active) | –
83 | CCCCOC(=O)c1ccccc1C(=O)OCc1ccccc1 | – | inactive
84 | COC(=O)Nc1nc2ccccc2[nH]1 | – | inactive
85 | CC(C)(C)OOC(C)(C)CCC(C)(C)OOC(C)(C)C | – | inactive
86 | O=C1CCCO1 | – | inactive
87 | CCC[CH2][Sn]([Cl])([CH2]CCC)[CH2]CCC | 0.678 µM (active) | –
88 | [O-][Cl+]O | – | inactive
89 | ClCCOCCCl | – | inactive
90 | CC(C)(C)OOC(=O)c1ccccc1 | 149 µM (active) | –
91 | c1ccc(NNc2ccccc2)cc1 | – | inactive
92 | Cc1ccc(N=C=O)cc1N=C=O | – | inactive
93 | c1ccc2c(c1)-c1cccc3cccc-2c13 | – | inactive
94 | Cc1cccc(N)c1N | 106 µM (active) | –
95 | Clc1ccc(C(c2ccc(Cl)cc2)C(Cl)(Cl)Cl)cc1 | – | inactive
96 | CN(C)c1ccc(C(=O)c2ccc(N(C)C)cc2)cc1 | – | inactive
97 | COC(=O)c1ccccc1N | – | inactive
98 | O=C(N[C@H](c1ccccc1)[C@@H]1CN2CCC1CC2)c1c(Cl)ccc(C(F)(F)F)c1Cl | – | inactive
99 | CN(C)c1ccccc1 | – | inactive
100 | O=[N+]([O-])c1ccc(Oc2ccc(Cl)cc2Cl)cc1 | 31.9 µM (active) | –
101 | CCCCCCCCOC(=O)c1ccc(C(=O)OCCCCCCCC)c(C(=O)OCCCCCCCC)c1 | – | inactive
102 | COP(=S)(OC)SCN1C(=O)c2ccccc2C1=O | – | inactive
